Sampled rows, rich in hits. Any-hit rate of the full collection: about 1.6%.
RAD54 branch: RAD54 (human) branch migration inhibition; Q92698; RAD54 Holliday junction branch migration, FAM/BHQ fluorescence; inhibition, % at 10.4 µM; actives 0.14% (n = 360,000); AID 602329;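 active = mean normalized replicate activity at least 40 and at least half of replicates scoring 40 or more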;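 also: 0% = median of neutral control wells and 100% = median of positive control wells; inhibitors cause a drop in the FAM fluorescence signal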
Target sequence (Q92698 whole entry, looked up): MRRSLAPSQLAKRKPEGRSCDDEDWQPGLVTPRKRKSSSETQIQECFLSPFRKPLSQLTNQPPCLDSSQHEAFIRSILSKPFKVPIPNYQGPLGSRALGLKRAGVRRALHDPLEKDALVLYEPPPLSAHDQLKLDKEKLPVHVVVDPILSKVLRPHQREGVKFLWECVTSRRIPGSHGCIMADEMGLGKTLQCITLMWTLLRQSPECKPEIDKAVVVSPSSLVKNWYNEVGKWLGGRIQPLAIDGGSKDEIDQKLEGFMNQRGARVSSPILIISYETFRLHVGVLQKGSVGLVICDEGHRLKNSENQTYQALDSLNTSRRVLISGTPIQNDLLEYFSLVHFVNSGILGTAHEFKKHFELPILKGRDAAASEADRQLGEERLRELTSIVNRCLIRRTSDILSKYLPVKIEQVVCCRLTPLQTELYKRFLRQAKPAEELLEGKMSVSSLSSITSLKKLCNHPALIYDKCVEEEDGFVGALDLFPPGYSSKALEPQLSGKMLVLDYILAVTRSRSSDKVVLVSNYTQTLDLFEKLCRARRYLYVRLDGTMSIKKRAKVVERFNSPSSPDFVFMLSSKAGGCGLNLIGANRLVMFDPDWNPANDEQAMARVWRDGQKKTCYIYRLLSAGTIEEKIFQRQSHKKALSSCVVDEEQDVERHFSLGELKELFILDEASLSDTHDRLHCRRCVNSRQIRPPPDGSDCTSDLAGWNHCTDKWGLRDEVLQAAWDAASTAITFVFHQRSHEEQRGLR
Myeloid diff 2: promotes myeloid progenitor differentiation; ER-HoxA9 myeloid progenitors, lysozyme-GFP differentiation, flow cytometry; calls only at 10 µM; actives 1% (n = 360,000); AID 624256;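 active = normalized GFP-positive differentiation at or above the plate's own cutoff, the solvent-only control mean plus 3 SD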;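 also: cells exposed to compound for four days before flow analysis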
ABCB6 inh 2: human ABCB6 transporter inhibition | fluorescence ratio to DMSO, % at 10 µM | K562-ABCB6 porphyrin accumulation, flow cytometry, 1 h; hits give low values | actives 0.19% (n = 360,000) | AID 602162;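 active = fluorescence ratio to DMSO below 75%, the collection mean minus 3 SD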;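 also: signal is porphyrin accumulated inside mitochondria; 100% equals median channel fluorescence of DMSO control wells; lower ratio means ABCB6 inhibition with less porphyrin fluorescence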
Vif inh: blocks HIV Vif function; inhibition, % at 7.49 µM; AID 602346; HEK293T cells, Vif self-association by quenched fluorescence, imaging, 24 h; actives 0.35% (n = 340,000); in the data active = inhibition above about 50%, passing the limit was not always enough
N-glyco inh: blocks N-linked glycosylation in D54 reporter cells; D54 ERlucT glycosylation luciferase reporter, 24 h; percent of 100 nM tunicamycin response; reporter increase, % at 12.5 µM; AID 588692; actives 0.23% (n = 360,000);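 active = mean luciferase reporter signal, scaled so untreated is 0 and the glycosylation-blocking control 100, at or above a set limit in every replicate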;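 also: luciferase carries N-glycosylation sites so blocking glycosylation raises the light; 0% = median of neutral control wells and 100% = median of 100 nM tunicamycin wells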
An asterisk follows results filed as active.

What do the screens show for `O=C(CCc1nc(-c2ccccc2Cl)no1)NC1CCCC1`?
RAD54 branch: -11; Myeloid diff 2: inactive; ABCB6 inh 2: 99; Vif inh: -12; N-glyco inh: 0

What do the screens show for `Cc1cc2c(cc1C)NC(CC(=O)NCc1ccccc1)C(=O)N2` (stereo unspecified)?
Myeloid diff 2: active; ABCB6 inh 2: 159; Vif inh: -1; N-glyco inh: 6

How did COc1ccc(CCn2c(N)c(C(=O)NCc3ccco3)c3nc4ccccc4nc32)cc1 do in these assays?
ABCB6 inh 2: 111; Vif inh: 23; N-glyco inh: 17

How did CC(C)NC(=O)Nc1ccc2c(c1)CC(=O)N([C@@H](C)CO)C[C@H](C)[C@@H](CN(C)C(=O)Nc1ccc(C(F)(F)F)cc1)O2 do in these assays?
RAD54 branch: 4

How did Cc1ccc(C2C3CN(C(C)C)CC=C3C(C#N)=C(N)C2(C#N)C#N)cc1 (stereo unspecified) do in these assays?
RAD54 branch: -34; Myeloid diff 2: active; ABCB6 inh 2: 163; N-glyco inh: -1

What do the screens show for `CCOC(=O)N1CCN(/C=C(\C#N)c2nc3ccccc3s2)CC1`?
RAD54 branch: 8; Myeloid diff 2: inactive; ABCB6 inh 2: 121; Vif inh: 0; N-glyco inh: 0

Results for Cc1cc(=O)oc2c(C)c(OCC(=O)NCc3ccccn3)ccc12 ?
RAD54 branch: -1; Myeloid diff 2: inactive; ABCB6 inh 2: 102; Vif inh: 20; N-glyco inh: 0

What do the screens show for `CCOC(=O)c1sc2nc(-c3ccccc3)ccc2c1N`?
Myeloid diff 2: inactive; ABCB6 inh 2: 99; Vif inh: 19; N-glyco inh: -15

What do the screens show for `O=C(C[C@H]1CC[C@H]2[C@@H](COC[C@@H](O)CN2S(=O)(=O)c2ccccc2)O1)N[C@H]1CCN(Cc2ccccc2)C1`?
RAD54 branch: 10

Results for Cc1cc(=O)oc2cc(OCc3cc4c(cc3Cl)OCO4)ccc12 ?
RAD54 branch: 2; Myeloid diff 2: inactive; ABCB6 inh 2: 100; Vif inh: 40*; N-glyco inh: 2

What do the screens show for `Cc1c(C)c2ccc(O[C@@H]3O[C@H](CO)[C@H](O)[C@H](O)[C@H]3O)cc2oc1=O`?
RAD54 branch: -5; Myeloid diff 2: active; ABCB6 inh 2: 135; Vif inh: -1; N-glyco inh: 2

Results for COc1ccc(CNC(=O)C[C@H]2C[C@@H]3c4cc(NS(C)(=O)=O)ccc4O[C@@H]3[C@@H](CO)O2)cc1 ?
RAD54 branch: -12

Results for CC(=O)c1cccc(NC(=O)C(C)OC(=O)c2ccc3ncsc3c2)c1 (stereo unspecified) ?
RAD54 branch: -5; Myeloid diff 2: active; ABCB6 inh 2: 100; Vif inh: 12; N-glyco inh: -1

How did CCOC(=O)c1c(NC(C)=O)sc2c(OC)c(Br)ccc12 do in these assays?
RAD54 branch: 3; Myeloid diff 2: inactive; ABCB6 inh 2: 101; Vif inh: 8; N-glyco inh: 2

How did S=C(NCCN(C1CCCCC1)C1CCCC1)Nc1cccc(Cl)c1 do in these assays?
RAD54 branch: 7; Myeloid diff 2: active; ABCB6 inh 2: 96; Vif inh: -9; N-glyco inh: -5

Results for CCN(CC)c1ccc(/C=C(/C#N)c2nc3ccc(C)cc3[nH]2)c(OC(C)C)c1 ?
RAD54 branch: -16; Myeloid diff 2: active; ABCB6 inh 2: 745; N-glyco inh: -4

Results for O=c1ccc2c(-c3ccccc3)c3ccc(O)cc3oc-2c1 ?
RAD54 branch: inactive; Myeloid diff 2: active; ABCB6 inh 2: 279; Vif inh: inactive; N-glyco inh: 2

Results for Cc1c(C(=O)NCc2ccc3c(c2)OCCO3)sc(=O)n1Cc1ccccc1C(F)(F)F ?
RAD54 branch: -1; Myeloid diff 2: active; ABCB6 inh 2: 100; Vif inh: 2; N-glyco inh: -2

Results for Cc1ccnc(NC(=O)CCC(=O)N(CC(=O)NCc2ccccc2)Cc2ccc(F)cc2)c1 ?
RAD54 branch: 3; Myeloid diff 2: active; ABCB6 inh 2: 97; Vif inh: -4; N-glyco inh: 6

What do the screens show for `CCC(=O)N1C[C@@H](C)[C@@H](OC)CN(C)C(=O)c2ccc(NC(=O)NC(C)C)cc2OC[C@@H]1C`?
RAD54 branch: 8

Results for CO[C@H](CN(C)C(=O)c1ccccc1F)[C@@H](C)CN([C@H](C)CO)S(=O)(=O)c1ccc(C)cc1 ?
RAD54 branch: 6

How did C[C@H](CO)N1C[C@H](C)[C@@H](CN(C)C(=O)Nc2ccc(C(F)(F)F)cc2)Oc2ccc(NC(=O)Nc3ccc(F)cc3)cc2CC1=O do in these assays?
RAD54 branch: -5

Results for NC1=NC(=Nc2cccc(S(N)(=O)=O)c2)c2ccccc21 ?
RAD54 branch: -15; Myeloid diff 2: inactive; ABCB6 inh 2: 101; Vif inh: 1; N-glyco inh: 1

Results for CCOC(=O)c1c(NC(C)=O)sc2c(OCCN(CC)CC)c(Br)ccc12 ?
Myeloid diff 2: inactive; ABCB6 inh 2: 92; Vif inh: -8; N-glyco inh: 85*

Results for Cn1cnc(S(=O)(=O)N2C[C@H](O)COC[C@@H]3O[C@@H](CC(=O)NCc4ccc(F)cc4)CC[C@H]32)c1 ?
RAD54 branch: 2

What do the screens show for `CN1/C(=C/C(=O)CSc2ccccc2C(=O)O)C(C)(C)c2ccccc21`?
RAD54 branch: -2; Myeloid diff 2: active; ABCB6 inh 2: 339; Vif inh: 2; N-glyco inh: -1

What do the screens show for `CN1C(=O)C(O)(CC(=O)c2ccccc2O)c2cc(Br)ccc21` (stereo unspecified)?
RAD54 branch: -3; Myeloid diff 2: inconclusive; ABCB6 inh 2: 100; Vif inh: 2; N-glyco inh: 5

What do the screens show for `CC(C)(C)[S@](=O)N1Cc2cc(C(=O)NCc3ccc4c(c3)OCO4)nc(-c3cccc(-c4ccncc4)c3)c2[C@@H]1CCO`?
RAD54 branch: -13

What do the screens show for `O=C(CCCN=C1NS(=O)(=O)c2ccccc21)OCc1cc([N+](=O)[O-])cc2c1OCOC2`?
Myeloid diff 2: active; ABCB6 inh 2: 441; Vif inh: -2; N-glyco inh: 0

How did Cc1cccc(NC(=O)Nc2ccc3c(c2)C(=O)N(C)[C@H]2CC[C@H](CC(=O)NCc4ccccc4Cl)O[C@@H]2CO3)c1 do in these assays?
RAD54 branch: 5

What do the screens show for `Cc1nc(-c2ccc(O)c(O)c2)cs1`?
RAD54 branch: -8; Myeloid diff 2: inactive; ABCB6 inh 2: 106; Vif inh: 67*; N-glyco inh: -1

What do the screens show for `COc1ccc(OC)c(CC(=O)Nc2ccc3c(c2)CCC3)c1`?
RAD54 branch: 9; Myeloid diff 2: inactive; ABCB6 inh 2: 97; Vif inh: 26; N-glyco inh: -2

Screening data deposited in PubChem BioAssay by several laboratories.
